# Measurements published in PubChem BioAssay (NCATS).
# Records with an inconclusive call do not appear. Active and inactive are the calls of the source. Unless noted, calls follow the shape of the dose curve; as a rule, active = well fitted curve in the direction sought with a large enough effect; inconclusive = small, poorly fitted or top-dose-only effect, or another doubt; inactive = no such curve, though single readings can be large; an effect the other way counts as inactive or inconclusive.
# How the values were obtained:
# [1] = biological target: Lysosomal acid glucosylceramidase (Homo sapiens) (UniProt P04062); experiment: Glucocerebrosidase-p2 (AID 348; in the data active = potency below about 10 µM; also: potency is read from the fitted curve at half-maximal effect); details: purified GBA, blue fluorogenic substrate, 40 min
# In short: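 Normal human glucocerebrosidase (0.2 nM) with blue fluorogenic substrate (80 uM final) in citrate/phosphate pH 5.9 with 10mM sodium taurocholate, 0.01% tween-20; 40 min RT, NaOH/glycine stop; fluorescence Ex 365/Em 440; AC50 from a titration from 0.6 nM upwards.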
# [2] = AP1 Signaling Pathway (AID 357; active = well fitted curve in either direction with a large enough effect, not every such curve was filed as active;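 also: ME-180 reporter cells stimulated with EGF at its EC50 level; % is scaled to controls: 0 for no effect and ±100 for the full control effect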); details: ME-180 AP-1-bla reporter, EGF-induced, beta-lactamase ratio, 5 h; at 7.69 µM (top of the series) unless noted
# In short: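 Modulation of EGF-driven AP-1 transcription was assessed with a beta-lactamase reporter in ME-180 cells. Compound and EC50 EGF were co-incubated 5 hours at 37 °C before 2.5-hour CCF4 loading at room temperature and dual-emission reading.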
# [3] = NFAT Signaling Pathway (AID 444; active = well fitted curve in either direction with a large enough effect, not every such curve was filed as active;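 also: carbachol stimulus at about its EC50 of 1 µM final; % is scaled to controls: 0 for no effect and ±100 for the full control effect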); details: Jurkat NFAT-bla M1, carbachol, beta-lactamase ratio, 5 h; at 7.69 µM (top of the series) unless noted
# In short: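 Jurkat cells with NFAT-driven β-lactamase reporter and co-expressed M1 receptor, stimulated with carbachol (final 1 uM, ~EC50), compound titration, 5 h at 37 °C. CCF4 loaded 1 h at RT; 460/530 nm ratio gave %activity and AC50.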
# [4] = Stat Signaling Pathway (AID 446; active = well fitted curve in either direction with a large enough effect, not every such curve was filed as active;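 also: ME-180 cervical cancer cells given 40 pM IL-6 alongside compound; SIE-controlled beta-lactamase reporter measured as 460/530 nm FRET emission ratio; % is scaled to controls: 0 for no effect and ±100 for the full control effect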); details: ME-180 SIE beta-lactamase reporter, IL-6 stimulated, 5 h; at 7.69 µM (top of the series) unless noted
# In short: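 Normalization used AC90 stimulation (300 pM IL-6) and AC90 inhibition (125 nM pan-JAK inhibitor at 40 pM IL-6). The underlying signal is SIE-driven beta-lactamase in ME-180 cells after 5 h IL-6 exposure with compound.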
# [5] = biological target: Glucocorticoid receptor (Homo sapiens) (UniProt P04150); experiment: GR-GFP Redistribution (AID 450;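 active = compounds whose dose series gives a full or clear partial fitted curve of increased nuclear translocation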; also: potency is read from the fitted curve at half-maximal effect); details: U2OS GR-GFP nuclear translocation, laser cytometry, 2 h
# [6] = biological target: Glucocorticoid receptor (Homo sapiens) (UniProt P04150); experiment: GR-EFC Redistribution (AID 451; calls by dose curve; also: potency is read from the fitted curve at half-maximal effect); details: CHO-K1 GR-EFC translocation, beta-gal luminescence, 2 h
# In short: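 CHO-K1 cells expressing nuclear EA and GR-ED fragments of b-gal; compounds titrated up to 46 uM final, 2 h at 37 C. GR nuclear translocation read as complemented b-gal luminescence after 1 h RT detection.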
# [7] = biological target: Mitogen-activated protein kinase 10 (Mus musculus) (UniProt Q61831); experiment: JNK3 AlphaScreen Assay (AID 530; active = well fitted curve in either direction with a large enough effect, not every such curve was filed as active;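 also: kinase came from lysate of stimulated human HepG2 cells; signal reports phosphorylation of biotinylated GST-cJun 1-79 at Ser73 with 10 µM ATP; % is scaled to controls: 0 for no effect and ±100 for the full control effect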); details: JNK3 lysate, c-Jun phosphorylation; series mostly up to 57.1 µM
# In short: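 Activity was read by AlphaScreen after JNK3-containing HepG2 lysate (cytokine pre-activated) phosphorylated biotinylated GST-cJun with 10 uM ATP at room temperature. Phospho-Ser73 cJun antibody with Protein-A acceptor beads provided detection.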
# [8] = biological target: 3',5'-cyclic-AMP phosphodiesterase 4B (Homo sapiens) (UniProt Q07343); experiment: qHTS Assay for Inhibitors of PDE-IV (AID 607; active = well fitted activation curve with a large enough effect in the main read-out, with a control signal flat, not every such curve was filed as active; also: % of control where 0% means no effect); details: HEK293 ACTOne CNG channel cells, membrane potential fluorescence; series mostly up to 22.9 µM
# In short: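 HEK293 ACTOne cells with CNG channel (1000/well), endogenous PDE4; membrane potential dye, compounds up to 22.9 uM final. Fluorescence Ex 535/Em 590; RO 20-1724 (100 uM final) as reference.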
# [9] = qHTS Assay for Lipid Storage Modulators (AID 1519; calls by dose curve); details: Drosophila S3 cells, BODIPY lipid droplet/cell ratio, laser cytometry, cells loaded with oleic acid; for activity change, negative = inhibition: at 57.5 µM (top of the series)
# In short: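 Cells seeded at 5,000 per well were treated with compounds over a concentration series and loaded with oleic acid (400 uM, as added). Lipid droplet fluorescence (488 nm excitation, 500-530 nm channel) was read by laser-scanning cytometry and normalized to 20 uM Triacsin C.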
# [10] = biological target: Dual specificity protein kinase CLK4 (Homo sapiens) (UniProt Q9HAZ1); experiment: qHTS Assay for Inhibitors of CDC-like Kinase 4 (Kinase-Glo Assay) (AID 1770); details: recombinant Clk4, Kinase-Glo ATP depletion luminescence; series mostly up to 66.7 µM; also: nearly all actives have a fitted effect of over 65% in size; also: potency is read from the fitted curve at half-maximal effect
# In short: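 Substrate mix (RS peptide 100 uM, ATP 1 uM) dispensed, compound pinned in, then Clk4 added to 25 nM final. Incubated 4.5 h at RT; Kinase-Glo reagent added, luminescence read after 5 min.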
# [11] = biological target: Dual specificity protein kinase CLK4 (Homo sapiens) (UniProt Q9HAZ1); experiment: qHTS Assay for Inhibitors of CDC-like Kinase 4 (ADP-Glo Assay) (AID 1771); details: recombinant CLK4, ADP-Glo luminescence; series mostly up to 80 µM; also: nearly all actives have a fitted effect of over 70% in size; also: potency is read from the fitted curve at half-maximal effect
# In short: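 ADP production was read by ADP-Glo luminescence after residual ATP depletion, following 1 h room-temperature reaction of 25 nM Clk4, 1 uM ATP and 100 uM RS peptide with MgCl2, EGTA, DTT and Triton X-100.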
# [12] = biological target: Dual specificity protein kinase CLK4 (Homo sapiens) (UniProt Q9HAZ1); experiment: qHTS Assay for Inhibitors of CDC-like Kinase 4 (ADP-FP Assay) (AID 1795); details: Transcreener ADP fluorescence polarization; series mostly up to 50 µM; also: nearly all actives have a fitted effect of over 60% in size; also: potency is read from the fitted curve at half-maximal effect
# In short: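 Clk4 6.25 nM; RS peptide 100 uM; ATP 1 uM; 25 mM Tris pH 7.5, 10 mM MgCl2; 1 h reaction. ADP detected via antibody/orange tracer FP displacement; TG003 positive control.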
# [13] = biological target: Ubiquitin carboxyl-terminal hydrolase 1 (Homo sapiens) (UniProt O94782); experiment: Inhibitors of USP1/UAF1: Pilot qHTS (AID 504865); details: purified USP1/UAF1, Ub-rhodamine cleavage fluorescence; series mostly up to 54.9 µM; also: nearly all actives have a fitted effect of over 35% in size; also: potency is read from the fitted curve at half-maximal effect
# In short: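 In 50mM HEPES pH 7.8 containing 0.5mM EDTA, 1mM TCEP, 0.1 mg/ml BSA and 0.01% Tween-20, 1nM USP1/UAF1 is exposed to compound for 15 min, then Ub-Rho (150nM final) is added and fluorescence is read over time.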
# [14] = biological target: Cytochrome P450 1A2 (Homo sapiens) (UniProt P05177); experiment: p450-cyp1a2 (AID 410; calls by dose curve; also: potency is read from the fitted curve at half-maximal effect); details: recombinant CYP1A2, luciferin-ME demethylation, luminescence; series mostly up to 57 µM
# In short: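 Luminescent demethylation readout: Luciferin-ME (100uM, equal to Km) turned over by 20nM CYP1A2 for 60 min at room temperature after NADPH regeneration addition, following 10 min compound preincubation. Normalization used 57 uM furafylline as full inhibition.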
# [15] = biological target: Cytochrome P450 3A4 (Homo sapiens) (UniProt P08684); experiment: qHTS Assay for Inhibitors and Substrates of Cytochrome P450 3A4 (AID 884); details: recombinant CYP3A4, Luciferin-PPXE luminescence; series mostly up to 57.1 µM; also: % is scaled to controls: 0 for no effect and ±100 for the full control effect; nearly all actives have a fitted effect of over 50% in size
# In short: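 Luminescent readout of luciferin produced by CYP3A4 (20 nM) dealkylation of Luciferin-PPXE, 25 uM (its KM). NADPH-driven reaction ran 60 min at RT after 10 min compound preincubation; data scaled to 57 uM ketoconazole as 100% inhibition.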
# [16] = biological target: Cytochrome P450 3A4 (Homo sapiens) (UniProt P08684); experiment: qHTS Assay for Activators of Cytochrome P450 3A4 (AID 885); details: recombinant CYP3A4, Luciferin-PPXE luminescence, 60 min; series mostly up to 57.1 µM; also: nearly all actives have a fitted effect of over 65% in size; also: potency is read from the fitted curve at half-maximal effect
# In short: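 Human CYP3A4 dealkylates Luciferin-PPXE to luciferin, which luciferase detection converts to light. Substrate was at its KM (25uM), buffer 200mM KPO4, reaction 60 min at RT.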
# [17] = biological target: Cytochrome P450 2C19 (Homo sapiens) (UniProt P33261); experiment: qHTS Assay for Inhibitors and Substrates of Cytochrome P450 2C19 (AID 899); details: recombinant CYP2C19, luciferin-H EGE luminescence; series mostly up to 57.1 µM; also: potency is read from the fitted curve at half-maximal effect; nearly all actives have a fitted effect of over 60% in size
# In short: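 5 nM human CYP2C19 with 10uM Luciferin-H EGE (at KM) in 50mM KPO4, compound preincubated 10 min at 37C, then NADPH regeneration for 60 min at 37C. Luciferin read by luminescence after detection reagent; normalized to 57uM ketoconazole as full inhibition.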
# [18] = qHTS Assay for Identification of Small Molecule Agonists for Hypoxia Response Element Signaling Pathway (AID 914; active = well fitted activation curve with a large enough effect in the signal ratio, with a control signal flat, not every such curve was filed as active; the % refers to the signal ratio; also: % of control where 0% means no effect); details: ME-180 (cervical carcinoma) HRE-bla reporter, beta-lactamase ratio, CoCl2, 17 h; activation: stronger effect = higher value
# In short: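 HRE-bla ME-180 assay for agonist-like enhancement of an EC50 CoCl2 stimulus: 17 h at 37 degrees Celsius, CCF4 for 2.5 h, ratiometric 460/530 nm signal converted to %Activity and fitted to AC50.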
# [19] = measured here: cell count channel max response
# [20] = measured here: lipid channel max response
# Lysosomal acid glucosylceramidase (Homo sapiens), sequence (P04062 whole entry, looked up): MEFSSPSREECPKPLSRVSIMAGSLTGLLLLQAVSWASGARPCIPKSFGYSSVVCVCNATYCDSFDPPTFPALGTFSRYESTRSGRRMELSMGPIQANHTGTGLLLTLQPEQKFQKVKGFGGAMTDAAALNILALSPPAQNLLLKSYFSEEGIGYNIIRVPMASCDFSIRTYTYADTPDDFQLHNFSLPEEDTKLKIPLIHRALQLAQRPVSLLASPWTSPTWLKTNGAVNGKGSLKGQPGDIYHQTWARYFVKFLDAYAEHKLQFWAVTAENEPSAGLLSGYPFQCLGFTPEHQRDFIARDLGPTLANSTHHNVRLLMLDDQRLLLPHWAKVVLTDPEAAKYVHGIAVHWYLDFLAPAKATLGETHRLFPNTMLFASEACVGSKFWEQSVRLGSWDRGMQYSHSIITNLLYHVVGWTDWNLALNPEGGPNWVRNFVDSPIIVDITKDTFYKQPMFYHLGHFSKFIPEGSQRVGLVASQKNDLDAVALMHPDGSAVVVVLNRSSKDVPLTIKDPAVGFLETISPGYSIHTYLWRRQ
# Cytochrome P450 1A2 (Homo sapiens), sequence (P05177 whole entry, looked up): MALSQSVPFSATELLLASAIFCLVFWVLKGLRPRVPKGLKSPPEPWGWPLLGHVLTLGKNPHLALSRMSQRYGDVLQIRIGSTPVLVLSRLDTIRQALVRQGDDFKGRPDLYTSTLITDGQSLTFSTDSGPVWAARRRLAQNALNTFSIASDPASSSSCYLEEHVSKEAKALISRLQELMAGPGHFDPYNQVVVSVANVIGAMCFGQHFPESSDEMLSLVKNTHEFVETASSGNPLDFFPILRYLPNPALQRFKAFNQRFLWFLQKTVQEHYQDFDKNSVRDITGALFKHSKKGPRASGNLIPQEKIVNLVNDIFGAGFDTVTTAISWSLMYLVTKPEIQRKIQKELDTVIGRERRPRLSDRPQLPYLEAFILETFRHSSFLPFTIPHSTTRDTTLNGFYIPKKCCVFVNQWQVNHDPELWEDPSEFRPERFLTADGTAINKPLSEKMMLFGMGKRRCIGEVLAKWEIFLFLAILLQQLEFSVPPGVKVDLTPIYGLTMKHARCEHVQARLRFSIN
# Ubiquitin carboxyl-terminal hydrolase 1 (Homo sapiens), sequence (O94782 whole entry, looked up): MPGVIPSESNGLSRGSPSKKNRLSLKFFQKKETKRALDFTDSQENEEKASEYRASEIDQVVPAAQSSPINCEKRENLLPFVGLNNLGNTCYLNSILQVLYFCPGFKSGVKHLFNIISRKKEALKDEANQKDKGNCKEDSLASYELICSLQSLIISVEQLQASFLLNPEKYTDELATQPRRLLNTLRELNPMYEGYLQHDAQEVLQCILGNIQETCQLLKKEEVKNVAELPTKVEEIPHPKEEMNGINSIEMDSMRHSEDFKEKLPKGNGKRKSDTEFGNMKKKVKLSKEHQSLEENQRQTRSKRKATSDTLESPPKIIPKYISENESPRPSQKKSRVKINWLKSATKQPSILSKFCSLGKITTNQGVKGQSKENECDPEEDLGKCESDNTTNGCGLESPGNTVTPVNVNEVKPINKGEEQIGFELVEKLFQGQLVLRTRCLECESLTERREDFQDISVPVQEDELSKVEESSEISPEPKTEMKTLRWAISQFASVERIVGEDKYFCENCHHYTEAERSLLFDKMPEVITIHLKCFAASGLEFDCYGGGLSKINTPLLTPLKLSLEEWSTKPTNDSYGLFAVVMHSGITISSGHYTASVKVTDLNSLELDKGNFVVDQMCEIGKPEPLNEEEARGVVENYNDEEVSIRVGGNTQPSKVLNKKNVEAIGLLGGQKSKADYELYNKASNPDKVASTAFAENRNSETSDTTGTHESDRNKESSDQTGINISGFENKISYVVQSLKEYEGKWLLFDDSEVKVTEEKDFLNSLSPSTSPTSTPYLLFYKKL
# Glucocorticoid receptor (Homo sapiens), sequence (P04150 whole entry, looked up, the tested form may be a part): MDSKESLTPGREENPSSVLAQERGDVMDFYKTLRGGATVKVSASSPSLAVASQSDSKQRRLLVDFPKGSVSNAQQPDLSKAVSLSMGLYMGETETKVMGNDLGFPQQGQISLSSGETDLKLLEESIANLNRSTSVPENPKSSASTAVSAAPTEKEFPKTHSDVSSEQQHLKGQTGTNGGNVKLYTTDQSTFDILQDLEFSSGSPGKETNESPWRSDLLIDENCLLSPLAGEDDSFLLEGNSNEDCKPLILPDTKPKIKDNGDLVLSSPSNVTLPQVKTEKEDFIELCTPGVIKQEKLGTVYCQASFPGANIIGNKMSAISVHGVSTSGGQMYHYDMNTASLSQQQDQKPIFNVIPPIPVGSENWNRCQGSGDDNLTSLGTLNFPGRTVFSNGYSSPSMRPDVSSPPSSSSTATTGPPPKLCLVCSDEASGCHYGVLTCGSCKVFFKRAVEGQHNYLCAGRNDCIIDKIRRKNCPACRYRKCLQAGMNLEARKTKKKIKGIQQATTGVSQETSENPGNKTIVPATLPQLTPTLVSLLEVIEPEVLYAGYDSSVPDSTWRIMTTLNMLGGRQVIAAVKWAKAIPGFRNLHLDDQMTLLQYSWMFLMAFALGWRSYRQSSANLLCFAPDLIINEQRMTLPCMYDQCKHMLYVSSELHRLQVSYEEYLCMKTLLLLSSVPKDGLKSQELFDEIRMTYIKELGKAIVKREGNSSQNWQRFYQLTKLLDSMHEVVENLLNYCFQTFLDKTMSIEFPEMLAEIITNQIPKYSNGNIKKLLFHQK
# Cytochrome P450 3A4 (Homo sapiens), sequence (P08684 whole entry, looked up): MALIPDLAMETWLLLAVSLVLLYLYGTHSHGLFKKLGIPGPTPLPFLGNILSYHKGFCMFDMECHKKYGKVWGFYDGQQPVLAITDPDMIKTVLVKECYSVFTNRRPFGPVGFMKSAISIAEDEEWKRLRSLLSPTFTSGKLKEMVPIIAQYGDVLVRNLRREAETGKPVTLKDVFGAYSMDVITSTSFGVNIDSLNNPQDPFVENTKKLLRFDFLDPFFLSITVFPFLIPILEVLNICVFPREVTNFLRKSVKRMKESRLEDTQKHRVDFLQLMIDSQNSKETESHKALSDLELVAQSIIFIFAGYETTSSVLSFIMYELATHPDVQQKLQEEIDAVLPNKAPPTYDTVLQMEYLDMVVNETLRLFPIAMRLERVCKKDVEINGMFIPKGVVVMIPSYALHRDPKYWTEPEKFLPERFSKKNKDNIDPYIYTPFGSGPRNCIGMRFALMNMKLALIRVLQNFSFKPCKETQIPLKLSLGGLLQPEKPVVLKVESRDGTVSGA
# Dual specificity protein kinase CLK4 (Homo sapiens), sequence (Q9HAZ1 whole entry, looked up): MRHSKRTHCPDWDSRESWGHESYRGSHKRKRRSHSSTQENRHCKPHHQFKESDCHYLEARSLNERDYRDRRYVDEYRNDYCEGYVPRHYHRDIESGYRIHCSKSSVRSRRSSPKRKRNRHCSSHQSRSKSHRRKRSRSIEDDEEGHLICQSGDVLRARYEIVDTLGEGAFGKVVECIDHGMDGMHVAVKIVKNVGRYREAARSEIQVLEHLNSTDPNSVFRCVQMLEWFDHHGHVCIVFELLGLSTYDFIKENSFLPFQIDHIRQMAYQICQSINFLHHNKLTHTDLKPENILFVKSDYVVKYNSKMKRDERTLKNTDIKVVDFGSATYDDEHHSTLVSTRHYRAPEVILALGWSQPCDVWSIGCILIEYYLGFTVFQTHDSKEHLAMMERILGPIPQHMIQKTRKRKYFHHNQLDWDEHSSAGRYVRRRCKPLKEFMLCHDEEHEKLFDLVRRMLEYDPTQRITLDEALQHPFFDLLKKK
# 3',5'-cyclic-AMP phosphodiesterase 4B (Homo sapiens), sequence (Q07343 whole entry, looked up): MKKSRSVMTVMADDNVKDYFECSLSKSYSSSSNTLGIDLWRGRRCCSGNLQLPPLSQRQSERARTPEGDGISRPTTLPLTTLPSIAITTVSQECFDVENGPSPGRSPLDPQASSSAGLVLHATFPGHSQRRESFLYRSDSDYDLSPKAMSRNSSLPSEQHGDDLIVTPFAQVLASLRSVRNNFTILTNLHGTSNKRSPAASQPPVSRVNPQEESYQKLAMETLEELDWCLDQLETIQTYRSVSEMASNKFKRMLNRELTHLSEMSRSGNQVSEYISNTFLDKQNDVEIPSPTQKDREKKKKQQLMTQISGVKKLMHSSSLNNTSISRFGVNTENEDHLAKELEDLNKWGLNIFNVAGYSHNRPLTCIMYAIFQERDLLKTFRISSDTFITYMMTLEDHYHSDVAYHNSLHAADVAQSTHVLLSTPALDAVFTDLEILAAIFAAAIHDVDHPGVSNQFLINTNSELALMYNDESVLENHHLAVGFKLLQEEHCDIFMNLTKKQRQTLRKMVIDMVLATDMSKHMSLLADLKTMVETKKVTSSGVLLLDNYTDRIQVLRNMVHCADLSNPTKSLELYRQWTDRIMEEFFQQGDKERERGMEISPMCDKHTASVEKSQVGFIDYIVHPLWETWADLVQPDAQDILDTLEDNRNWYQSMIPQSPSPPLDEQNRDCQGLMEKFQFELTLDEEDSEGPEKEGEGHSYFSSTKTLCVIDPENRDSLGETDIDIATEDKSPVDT
# Cytochrome P450 2C19 (Homo sapiens), sequence (P33261 whole entry, looked up): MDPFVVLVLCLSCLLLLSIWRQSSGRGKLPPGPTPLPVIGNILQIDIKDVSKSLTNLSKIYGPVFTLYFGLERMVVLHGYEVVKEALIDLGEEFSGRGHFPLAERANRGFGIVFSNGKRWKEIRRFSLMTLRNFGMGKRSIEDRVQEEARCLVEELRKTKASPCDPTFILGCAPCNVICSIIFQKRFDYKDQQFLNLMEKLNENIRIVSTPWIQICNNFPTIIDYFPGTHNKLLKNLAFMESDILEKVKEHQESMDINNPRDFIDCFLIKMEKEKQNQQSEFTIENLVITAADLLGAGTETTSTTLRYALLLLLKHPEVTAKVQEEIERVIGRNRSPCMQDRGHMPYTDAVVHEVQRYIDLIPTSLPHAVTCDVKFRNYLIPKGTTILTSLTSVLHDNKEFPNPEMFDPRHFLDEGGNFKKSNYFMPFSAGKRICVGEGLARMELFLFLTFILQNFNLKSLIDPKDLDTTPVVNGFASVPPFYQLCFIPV
SMILES,Potency [1],"activity change, negative = inhibition [2]","activity change, negative = inhibition [3]","activity, negative = inhibition [4]",Potency [5],Potency [6],Potency [7],Potency [8],"activity change, negative = inhibition [9]","max response [9, 19] [%]","max response [9, 20] [%]",Potency [10],Potency [11],Potency [12],Potency [13],Potency [14],Potency [15],Potency [16],Potency [17],activation [18]
COc1ccc(-n2c(=O)c(-c3ccc(F)cc3)nc3cnc(N4CCNCC4)nc32)cc1,> 11.4 µM (inactive),-1.98% (inactive),27.8% (inactive),9.23% (inactive),> 9.22 µM (inactive),> 46 µM (inactive),inactive,inactive,0.369% (inactive),11.2,12.6,inactive,inactive,inactive,inactive,–,–,–,–,–
CN1CCN(c2ncc3nc(-c4ccc(Cl)cc4)c(=O)n(Cc4ccc(F)cc4)c3n2)CC1,> 11.4 µM (inactive),–,–,–,> 9.22 µM (inactive),> 46 µM (inactive),–,inactive,-1.37% (inactive),15.9,10.5,inactive,inactive,inactive,inactive,31.6 µM (active),inactive,15.8 µM (active),–,–
COc1ccccc1-c1nccc(NCc2ccccc2)n1,> 11.4 µM (inactive),-2.63% (inactive),1.11% (inactive),1.51% (inactive),> 46 µM (inactive),> 46 µM (inactive),inactive,–,1.38% (inactive),3.72,0.722,inactive,inactive,inactive,22.4 µM (active),2.51 µM (active),–,inactive,7.94 µM (active),–
Cc1ccccc1-c1nc(N2CCOCC2)c2ccccc2n1,> 11.4 µM (inactive),4.71% (inactive),-2.19% (inactive),4.23% (inactive),> 46 µM (inactive),> 46 µM (inactive),inactive,–,6.43% (inactive),31.7,38.9,15.8 µM (active),15.8 µM (active),12.6 µM (active),28.2 µM (active),2 µM (active),–,inactive,–,11% (inactive)
COc1ccc(-c2nc3cnc(OC)nc3n(C[C@H]3CCCO3)c2=O)cc1,> 11.4 µM (inactive),-17.7% (inactive),11.8% (inactive),-12.4% (inactive),> 9.22 µM (inactive),> 46 µM (inactive),inactive,–,0.324% (inactive),2.19,1.25,inactive,inactive,inactive,inactive,–,–,–,–,–
